Measurements taken from PubChem BioAssay.
“And” between values parts separate entries of the source, which are not always exact repeats. Identical values can stand only once. The source made the active and inactive calls.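 How the source made its calls, unless noted: active means inhibition at or above 50% relative to wild type and mutant plate controls; inactive means inhibition below 50%.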

How the values were obtained:
[1] = inhibitors of TNFa-induced NFkB p65 translocation, primary screen, imaging, HUVEC, MLSMR starter and 10KST1 sets (AID 438;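 active means inhibition above 20% together with a positive visual image hit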;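 further: compound added about 3h40 before a 20 min TNFalpha stimulation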;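 on inhibition: signal is the nuclear over cytoplasmic p65 intensity ratio per well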); details: HUVEC TNFa-induced p65 nuclear translocation; cell count: measured here: nuclei count (cytotoxicity indicator), at 2.08 µM; inhibition: at 2 µM, stronger effect = higher value, 0% TNFa-plus-vehicle, 100% no-TNFa wells
[2] = inhibitors of mutant huntingtin aggregation, primary screen, imaging, exon1htt(103Q)mCFP cells, high-content imaging (AID 483;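 active means visual image review flags a hit and inhibition of aggregation exceeds 20%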;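 further: compound exposure lasted 3 days before fixation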;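 on nuclei count: percent of the per-plate median nuclei count of sample wells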); details: exon1htt(103Q)mCFP cell line, aggregate imaging, at 2 µM; inhibition of aggregation: stronger effect = higher value; nuclei count: measured here: cell count, toxicity
[3] = inhibitors of E-selectin induction by TNFa, primary screen, imaging, HUVEC, immunofluorescence, MLSMR starter and 10KST1 sets (AID 487;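 active means visually confirmed hit in the image check and inhibition above 20%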;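 on inhibition: signal is fraction of cell area covered by stained E-selectin grains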;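 on nuclei count: 100% = median nuclei count of all wells on the same plate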); details: HUVEC TNFalpha-induced E-selectin immunofluorescence imaging, at 2 µM; inhibition: stronger effect = higher value; nuclei count: measured here: cell number, toxicity
[4] = DUSP6 inhibitors restoring Erk phosphorylation by chemical complementation, primary imaging in DUSP6-transfected HeLa (AID 609;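 active means compounds giving at least 50% inhibition in the cell-based MKP-3 phosphatase rescue imaging test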;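 on inhibition: phospho-Erk level distribution per well compared with pooled transfected vehicle control wells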); details: HeLa MKP-3 transfected, phospho-Erk imaging KS statistic, at 10 µM, cells stimulated with TPA for 15 min
[5] = target: Dual specificity protein phosphatase 6 (Homo sapiens) (UniProt Q16828); test: as above; details: HeLa MKP-3 transfected, phospho-Erk imaging KS statistic; at 10 µM; stronger effect = higher value; cells stimulated with TPA for 15 min
Dual specificity protein phosphatase 6 (Homo sapiens), sequence (Q16828 whole entry, looked up): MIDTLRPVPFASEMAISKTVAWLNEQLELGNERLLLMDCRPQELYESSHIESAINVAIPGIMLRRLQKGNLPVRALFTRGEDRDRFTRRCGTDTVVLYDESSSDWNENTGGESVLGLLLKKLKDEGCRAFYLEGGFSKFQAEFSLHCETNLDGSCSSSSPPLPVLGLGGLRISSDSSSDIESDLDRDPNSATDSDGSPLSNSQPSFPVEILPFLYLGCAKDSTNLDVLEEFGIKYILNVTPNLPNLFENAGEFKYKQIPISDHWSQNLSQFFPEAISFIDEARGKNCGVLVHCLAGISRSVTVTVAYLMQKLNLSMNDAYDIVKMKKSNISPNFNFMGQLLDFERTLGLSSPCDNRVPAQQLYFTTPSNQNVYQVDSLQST

[6] = target: Voltage-gated potassium channel subunit beta-2 (Rattus norvegicus) (UniProt P62483); test: KvBeta enzyme negative modulators, primary screen, biochemical, NADPH fluorescence (AID 622;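 active means fluorescence slope higher than the sample average by over 3 SD, cut at about -0.22 in these data, passing the limit was not always enough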;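 further: slope of raw intensity against log time taken from 70 to 1610 s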); details: recombinant KvBeta, 4-cyanobenzaldehyde reduction, at 10 µM, stronger effect = higher value
Voltage-gated potassium channel subunit beta-2 (Rattus norvegicus), sequence (P62483 whole entry, looked up): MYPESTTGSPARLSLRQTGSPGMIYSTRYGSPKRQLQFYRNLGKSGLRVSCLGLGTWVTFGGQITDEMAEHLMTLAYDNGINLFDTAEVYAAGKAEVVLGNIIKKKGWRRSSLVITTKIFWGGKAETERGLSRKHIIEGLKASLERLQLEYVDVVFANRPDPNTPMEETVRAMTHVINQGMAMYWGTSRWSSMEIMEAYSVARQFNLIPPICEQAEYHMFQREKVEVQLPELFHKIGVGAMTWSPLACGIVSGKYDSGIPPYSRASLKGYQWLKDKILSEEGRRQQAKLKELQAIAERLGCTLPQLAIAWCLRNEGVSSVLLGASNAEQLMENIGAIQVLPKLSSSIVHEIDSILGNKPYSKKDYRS

[7] = target: Voltage-gated potassium channel subunit beta-2 (Rattus norvegicus) (UniProt P62483); test: KvBeta positive modulators, primary screen, biochemical, NADPH fluorescence (AID 623;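 active means NADPH fluorescence slope more negative than the mean of all samples by about 3 SD, 99.7% confidence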;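 further: fluorescence intensity change per second fitted from 20 to 320 s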); details: Recombinant KvBeta, NADPH fluorescence decrease slope, 10 min; at 10 µM; stronger effect = lower value
[8] = target: Alpha-2C adrenergic receptor (Homo sapiens) (UniProt P18825); test: modulators of alpha2C/GIRK thallium flux, primary screen, cell-based, HEK293 alpha2C/GIRK1/2 (AID 624;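 active means fluorescence slope after compound addition differing from the mean of all screened samples at 99.7% confidence, in either direction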;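 further: slope of fluorescence ratio to pre-addition baseline per second over 15 to 24 s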); details: thallium flux BTC fluorescence, at 10 µM, actives lie on both sides
Alpha-2C adrenergic receptor (Homo sapiens), sequence (P18825 whole entry, looked up): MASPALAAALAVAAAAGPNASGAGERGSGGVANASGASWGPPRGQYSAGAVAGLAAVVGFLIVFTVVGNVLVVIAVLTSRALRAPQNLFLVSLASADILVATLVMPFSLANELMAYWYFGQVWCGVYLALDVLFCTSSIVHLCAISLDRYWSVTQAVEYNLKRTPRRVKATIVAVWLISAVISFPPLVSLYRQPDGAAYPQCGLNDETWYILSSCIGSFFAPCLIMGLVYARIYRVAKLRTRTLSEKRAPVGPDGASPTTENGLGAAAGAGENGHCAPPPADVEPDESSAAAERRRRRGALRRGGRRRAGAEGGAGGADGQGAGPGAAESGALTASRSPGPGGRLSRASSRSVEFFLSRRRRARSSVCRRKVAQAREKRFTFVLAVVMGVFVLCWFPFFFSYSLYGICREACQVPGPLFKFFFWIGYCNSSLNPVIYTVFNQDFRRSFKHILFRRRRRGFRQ

[9] = inhibitors of larval lipid processing in zebrafish, primary screen, whole organism, PED6 fluorescence, gall bladder and intestine (AID 686;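 active means a full or partial loss of lipid-probe fluorescence in the fish gall bladder, intestine or both, judged by eye; inactive means no fluorescence loss, or compound toxic to the fish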;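 further: larvae 5 to 7 days old with five fish per well; signal comes from phospholipase A2 cleavage of quenched PED6 carried via bile; overnight exposure to compound and PED6 before scoring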); details: Zebrafish larvae PED6 lipid processing, fluorescence scoring; screened at 20 µM (by protocol)
[10] = inhibitors of Chlamydomonas gravitaxis, primary screen, whole organism, Chlamydomonas reinhardtii, WT vs cilia-less mutant, absorbance, 96-well (AID 463189); details: OD600 absorbance, 2 days, at 10 µM, stronger effect = higher value;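 further: 0% = wild type cc124 cells in DMSO and 100% = ciliumless bld1 mutant cells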
[11] = inhibitors of Sendai virus-induced IRF3 signaling, primary screen, TLR/RLR signaling modifier project, cell-based, Sendai virus stimulus, luciferase, 10K MLSCN set (AID 602276;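 active means inhibition at or above 50% at 10 µM; inactive means inhibition below 50%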;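 further: firefly luciferase from ISG56 promoter only with Renilla not read in this screen; 0% = Sendai virus plus DMSO and 100% = medium plus DMSO without virus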); details: HEK293 RL24 IRF3 luciferase reporter, at 10 µM, stronger effect = higher value
[12] = inhibitors of poly I:C-induced TLR3 signaling, primary screen, cell-based, poly I:C stimulus, luciferase, 10K MLSCN set (AID 602277;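 active means inhibition of the reporter signal at or above 50%; inactive means inhibition below 50%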); details: HEK293-TLR3 RL24 IRF3 luciferase reporter, at 10 µM, stronger effect = higher value
[13] = measured here: cell density z-score
[14] = measured here: nuclear c-Myc green intensity z-score
[15] = measured here: nuclear pErk red intensity z-score, stronger effect = higher value

CC(=O)NCCCCCCNC(C)=O
cell count [1]: 515 | inhibition [1]: -2% (inactive) | inhibition of aggregation [2]: -11.6% (inactive) | nuclei count [2]: 101% | inhibition [3]: 5.3% (inactive) | nuclei count [3]: 114% | z-score [4, 13]: -1.8 | z-score [4, 14]: 0.662 | z-score [4, 15]: 0.679 | inhibition [5]: 10.2% (inactive) | fluorescence slope [6]: -0.45 (inactive) | NADPH fluorescence slope [7]: -5.8e-05 (inactive) | slope [8]: 0.00491 (inactive) | outcome [9]: inactive | inhibition [10]: 20.9% (inactive) | inhibition [11]: 9.84% (inactive) | inhibition [12]: 44.8% (inactive)

CC(=O)Nc1ccccc1O
cell count [1]: 675 | inhibition [1]: 0.8% (inactive) | inhibition of aggregation [2]: 14.1% (inactive) | nuclei count [2]: 106% | inhibition [3]: -84.6% (inactive) | nuclei count [3]: 121% | z-score [4, 13]: -0.0756 | z-score [4, 14]: 0.873 | z-score [4, 15]: -0.0939 | inhibition [5]: 7.39% (inactive) | fluorescence slope [6]: -0.439 (inactive) | NADPH fluorescence slope [7]: -5.7e-05 (inactive) | slope [8]: 0.00449 (inactive) | outcome [9]: inactive | inhibition [10]: -2.47% (inactive) | inhibition [11]: 13.6% (inactive) | inhibition [12]: 37.8% (inactive)

Cn1c([N+](=O)[O-])cnc1COC(N)=O
cell count [1]: 663 | inhibition [1]: -2.1% (inactive) | inhibition of aggregation [2]: 6.9% (inactive) | nuclei count [2]: 97.8% | inhibition [3]: -73.8% (inactive) | nuclei count [3]: 138% | z-score [4, 13]: 0.12 | z-score [4, 14]: 0.491 | z-score [4, 15]: 1.01 | inhibition [5]: 1.48% (inactive) | fluorescence slope [6]: -0.492 (inactive) | NADPH fluorescence slope [7]: -3.9e-05 (inactive) | slope [8]: 0.00486 (inactive) | outcome [9]: inactive | inhibition [10]: 15.2% (inactive) | inhibition [11]: 16.7% (inactive) | inhibition [12]: 40.5% (inactive)

CCOC(=O)C1=C[C@]2(CC)CCCN3CCc4c(n1c1ccccc41)[C@@H]32
cell count [1]: 689 | inhibition [1]: -1.6% (inactive) | inhibition of aggregation [2]: 15.2% (inactive) | nuclei count [2]: 106% | inhibition [3]: -59.3% (inactive) | nuclei count [3]: 130% | z-score [4, 13]: -0.259 | z-score [4, 14]: 0.193 | z-score [4, 15]: -0.265 | inhibition [5]: 3.45% (inactive) | fluorescence slope [6]: -0.443 (inactive) | NADPH fluorescence slope [7]: -4.6e-05 (inactive) | slope [8]: 0.013 (active) | outcome [9]: inactive | inhibition [10]: 5.61% (inactive) and -6.65% (inactive) | inhibition [11]: 5.01% (inactive) | inhibition [12]: 18.6% (inactive)

CCc1ccccc1NC(=O)CSC1=C(C#N)C(c2ccc(O)c(OC)c2)C2=C(CCCC2=O)N1 (configuration not stated)
cell count [1]: 554 | inhibition [1]: -8.4% (inactive) | inhibition of aggregation [2]: -29.5% (inactive) | nuclei count [2]: 109% | inhibition [3]: -146% (inactive) | nuclei count [3]: 137% | z-score [4, 13]: -0.0849 | z-score [4, 14]: -0.0258 | z-score [4, 15]: 0.52 | inhibition [5]: 13.2% (inactive) | fluorescence slope [6]: -0.422 (inactive) | NADPH fluorescence slope [7]: -3.5e-05 (inactive) | slope [8]: 0.00571 (inactive) | outcome [9]: inactive | inhibition [10]: 22.1% (inactive) | inhibition [11]: 18.6% (inactive) | inhibition [12]: 20% (inactive)

Cc1cc(NC(=O)C2=C(O)c3ccccc3S(=O)(=O)N2C)no1
cell count [1]: 693 | inhibition [1]: -7.5% (inactive) | inhibition of aggregation [2]: 9.1% (inactive) | nuclei count [2]: 108% | inhibition [3]: -39.3% (inactive) | nuclei count [3]: 120% | z-score [4, 13]: 0.515 | z-score [4, 14]: 0.415 | z-score [4, 15]: 0.569 | inhibition [5]: 7.39% (inactive) | fluorescence slope [6]: -0.538 (inactive) | NADPH fluorescence slope [7]: -2.2e-05 (inactive) | slope [8]: 0.00444 (inactive) | outcome [9]: inactive | inhibition [10]: -6.68% (inactive) | inhibition [11]: 12.9% (inactive) | inhibition [12]: 25.5% (inactive)

CCN(CC)C(=O)CSC1=C(C#N)C(c2ccco2)C(C(=O)OCCOC)=C(C)N1 (configuration not stated)
cell count [1]: 393 | inhibition [1]: -8.6% (inactive) | inhibition of aggregation [2]: 15.4% (inactive) | nuclei count [2]: 104% | inhibition [3]: -184% (inactive) | nuclei count [3]: 152% | z-score [4, 13]: 0.81 | z-score [4, 14]: -0.0131 | z-score [4, 15]: 1.47 | inhibition [5]: -3.98% (inactive) | fluorescence slope [6]: -0.378 (inactive) | NADPH fluorescence slope [7]: -3e-05 (inactive) | slope [8]: 0.00415 (inactive) | outcome [9]: inactive | inhibition [10]: 14% (inactive) | inhibition [11]: 2.19% (inactive) | inhibition [12]: 16.7% (inactive)

NC(=O)N1c2ccccc2C=Cc2ccccc21
cell count [1]: 639 | inhibition [1]: -4.6% (inactive) | inhibition of aggregation [2]: -10.6% (inactive) | nuclei count [2]: 110% | inhibition [3]: -55.6% (inactive) | nuclei count [3]: 127% | z-score [4, 13]: -0.0512 | z-score [4, 14]: 0.625 | z-score [4, 15]: -1.48 | inhibition [5]: 15.3% (inactive) | fluorescence slope [6]: -0.492 (inactive) | NADPH fluorescence slope [7]: -4.6e-05 (inactive) | slope [8]: 0.00463 (inactive) | outcome [9]: inactive | inhibition [10]: 5.34% (inactive) and 20.1% (inactive) | inhibition [11]: 7.49% (inactive) | inhibition [12]: 22.1% (inactive)

COc1ccc(C2CC(=O)C(C=NCCN3CCOCC3)=C(O)C2)cc1 (configuration not stated)
cell count [1]: 379 | inhibition [1]: -8.5% (inactive) | inhibition of aggregation [2]: 0.1% (inactive) | nuclei count [2]: 106% | inhibition [3]: -118% (inactive) | nuclei count [3]: 138% | z-score [4, 13]: 0.329 | z-score [4, 14]: 0.663 | z-score [4, 15]: -0.587 | inhibition [5]: -5.62% (inactive) | fluorescence slope [6]: -0.354 (inactive) | NADPH fluorescence slope [7]: 9.4e-06 (inactive) | slope [8]: 0.00492 (inactive) | outcome [9]: inactive | inhibition [10]: 7.09% (inactive) | inhibition [11]: 14.9% (inactive) | inhibition [12]: 20.5% (inactive)

COCCOC(=O)c1c(C)nc(SCC(=O)Nc2ccc(OC)cc2)c(C#N)c1-c1ccco1
cell count [1]: 386 | inhibition [1]: -17.9% (inactive) | inhibition of aggregation [2]: -11.5% (inactive) | nuclei count [2]: 76% | inhibition [3]: -23.1% (inactive) | nuclei count [3]: 90% | z-score [4, 13]: -0.584 | z-score [4, 14]: -0.072 | z-score [4, 15]: -0.599 | inhibition [5]: -6.59% (inactive) | fluorescence slope [6]: -0.422 (inactive) | NADPH fluorescence slope [7]: -2.9e-05 (inactive) | slope [8]: 0.00733 (inactive) | outcome [9]: inactive | inhibition [10]: -0.332% (inactive) | inhibition [11]: 16.9% (inactive) | inhibition [12]: 12.1% (inactive)

O=C(O)c1ccccc1Nc1cccc(C(F)(F)F)c1
cell count [1]: 626 | inhibition [1]: 3.3% (inactive) | inhibition of aggregation [2]: -7.4% (inactive) | nuclei count [2]: 99.3% | inhibition [3]: -44.4% (inactive) | nuclei count [3]: 131% | z-score [4, 13]: 0.0659 | z-score [4, 14]: 0.639 | z-score [4, 15]: -1.06 | inhibition [5]: 23.4% (inactive) | fluorescence slope [6]: -0.455 (inactive) | NADPH fluorescence slope [7]: -3.9e-05 (inactive) | slope [8]: 0.00472 (inactive) | outcome [9]: inactive | inhibition [10]: -7.16% (inactive) | inhibition [11]: 5.42% (inactive) | inhibition [12]: 28.4% (inactive)
